In PubChem BioAssay AID651871 (Sanford-Burnham Center for Chemical Genomics, 2012) one finds activity (protection/inhibition) data, which are given here for one molecule.

This test deals with HL-1. Briefly: cardiomyocyte survival under oxidative or metabolic stress – cell-based, panel, H9c2 and HL-1, ATP luminescence, set 2, SAR follow-up (AID 651871).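 Also: cells exposed to stressor for 2 h before ATP readout; reference of the scale not given here.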 The note with it: H9c2/HL-1 cardiomyocytes, 2-deoxyglucose stress, with 2-deoxyglucose, run 6, at 19.8 µM (top of the series).

Structures are written as SMILES. “And” between values parts separate entries of the source, which are not always exact repeats. Equal values may be shown once.

`COc1ccc2c(c1OC)C(=O)N1c3ccccc3C(=O)N(Cc3cccc(Cl)c3Cl)C21` (stereo unspecified): the activity (protection/inhibition) is 29.6% and 37.4%.
